# Results as given in the supplement of paper PMC10037445.
# Where “and” joins values, the source holds several entries; their conditions need not be identical. Identical values can stand only once. In all, about 2,900 compounds were measured (“NF-kB SEAP reporter activity, fold change vs agonist alone”: median about 0.99, highest 2% from about 2.6 on). The full list was thinned out, with the highest values kept by preference.
# How the values were obtained:
# RAW-Dual [1] = assay: NF-kB SEAP reporter activity, fold change vs agonist alone; cytotoxicity flag (confluency mask): not cytotoxic; higher = enhanced NF-kB activity
# Procedure, shortened: (§1)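 RAW-Dual macrophages (50,000 cells/well in DMEM, 384-well plates) received 50 nL of library stock by pin tool, then a PRR agonist 1 h later, and were kept at 37 °C, 5% CO2. After 20 hours, supernatant was read for IRF by QuantiLuc luminescence and for NF-κB by QuantiBlue absorbance at 620 nm. Reporter activity is fold change over agonist-alone wells. Cytotoxic wells had IncuCyte confluency below 70% of agonist controls in both mask sets.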
# RAW-Dual [2] = assay: NF-kB SEAP reporter activity, fold change vs agonist alone; higher = enhanced NF-kB activity
# Procedure, shortened: as §1
# RAW-Dual [3] = assay: NF-kB SEAP reporter activity, fold change vs agonist alone; cytotoxicity flag (confluency mask): cytotoxic (confluency <70% of control); higher = enhanced NF-kB activity
# Procedure, shortened: as §1
# [4] = agonist: ODN 1826 (TLR9) 0.5 ug/mL
# [5] = agonist: Pam2CSK4 (TLR2/6) 0.1 ug/mL
# [6] = agonist: Pam3CSK4 (TLR2/1) 0.1 ug/mL
# [7] = library stock concentration (final ~1000-fold dilution): 10 mM, cytotoxicity flag (confluency mask): not cytotoxic, agonist: MPLA (TLR4) […]
# [8] = library stock concentration (final ~1000-fold dilution): 10 mM, cytotoxicity flag (confluency mask): not cytotoxic, agonist: Imiquimod (TLR7) […]
smiles,measurement,setting,value
O=C(O)CC(O)CC(O)C=Cc1c(C2CC2)nc2ccccc2c1-c1ccc(F)cc1 (configuration not stated) (library stock concentration (final ~1000-fold dilution): 10 mM),NF-kB SEAP reporter activity,RAW-Dual [1]; agonist: LPS (TLR4) 0.1 ug/mL,3
same,NF-kB SEAP reporter activity,RAW-Dual [1]; [4],3
same,NF-kB SEAP reporter activity,RAW-Dual [1]; [5],2.4
same,NF-kB SEAP reporter activity,RAW-Dual [1]; [6],3.31
CC(C)c1c(C(=O)Nc2ccccc2)c(-c2ccccc2)c(-c2ccc(F)cc2)n1CCC(O)CC(O)CC(=O)O (configuration not stated) (library stock concentration (final ~1000-fold dilution): 10 mM),NF-kB SEAP reporter activity,RAW-Dual [1]; agonist: LPS (TLR4) 0.1 ug/mL,1.85 and 2.93
same,NF-kB SEAP reporter activity,RAW-Dual [1]; [4],1.49 and 1.82
same,NF-kB SEAP reporter activity,RAW-Dual [1]; [5],1.03 and 1.49
same,NF-kB SEAP reporter activity,RAW-Dual [1]; [6],1.3 and 1.42
CC(C)c1nc(N(C)S(C)(=O)=O)nc(-c2ccc(F)cc2)c1/C=C/C(O)CC(O)CC(=O)O (configuration not stated),NF-kB SEAP reporter activity,RAW-Dual [2]; [7],1.1
CC(C)c1nc(N(C)S(C)(=O)=O)nc(-c2ccc(F)cc2)c1C=CC(O)CC(O)CC(=O)O (configuration not stated),NF-kB SEAP reporter activity,RAW-Dual [2]; [8],0.909
same,NF-kB SEAP reporter activity,RAW-Dual [2]; [7],1.05
CC(C)c1nc(N(C)S(C)(=O)=O)nc(-c2ccc(F)cc2)c1C=CC(O)CC(O)CC(=O)O (configuration not stated) (library stock concentration (final ~1000-fold dilution): 10 mM),NF-kB SEAP reporter activity,RAW-Dual [1]; agonist: LPS (TLR4) 0.1 ug/mL,1.43
same,NF-kB SEAP reporter activity,RAW-Dual [1]; [4],1.24
same,NF-kB SEAP reporter activity,RAW-Dual [1]; [5],1.01
same,NF-kB SEAP reporter activity,RAW-Dual [1]; [6],1.2
CC(C)n1c(C=CC(O)CC(O)CC(=O)O)c(-c2ccc(F)cc2)c2ccccc21 (configuration not stated) (library stock concentration (final ~1000-fold dilution): 10 mM),NF-kB SEAP reporter activity,RAW-Dual [1]; agonist: LPS (TLR4) 0.1 ug/mL,3.64
same,NF-kB SEAP reporter activity,RAW-Dual [1]; [4],2.92
same,NF-kB SEAP reporter activity,RAW-Dual [1]; [5],2.13
same,NF-kB SEAP reporter activity,RAW-Dual [1]; [6],3.38
CC(C)n1c(C=CC(O)CC(O)CC(=O)O)c(-c2ccc(F)cc2)c2ccccc21 (configuration not stated),NF-kB SEAP reporter activity,RAW-Dual [2]; [8],2.45
same,NF-kB SEAP reporter activity,RAW-Dual [2]; [7],2.14
O=C(O)CC(O)CC(O)C=Cc1c(C2CC2)nc2ccccc2c1-c1ccc(F)cc1 (configuration not stated),NF-kB SEAP reporter activity,RAW-Dual [2]; [8],2.52
same,NF-kB SEAP reporter activity,RAW-Dual [2]; [7],2.05
O=c1[nH]c(=S)[nH]c2nc(-c3ccccc3)c(-c3ccccc3)nc12,NF-kB SEAP reporter activity,RAW-Dual [2]; [8],0.796
same,NF-kB SEAP reporter activity,RAW-Dual [2]; [7],0.977
O=c1[nH]c(=S)[nH]c2nc(-c3ccccc3)c(-c3ccccc3)nc12 (library stock concentration (final ~1000-fold dilution): 10 mM),NF-kB SEAP reporter activity,RAW-Dual [1]; agonist: LPS (TLR4) 0.1 ug/mL,0.947
same,NF-kB SEAP reporter activity,RAW-Dual [1]; [4],0.854
same,NF-kB SEAP reporter activity,RAW-Dual [1]; [5],0.938
same,NF-kB SEAP reporter activity,RAW-Dual [1]; [6],0.926
Br.CCCc1cc(-c2nc(-c3ccc(C)cc3)cs2)ccn1,NF-kB SEAP reporter activity,"RAW-Dual [2]; library stock concentration (final ~1000-fold dilution): 10 mM, cytotoxicity flag (confluency mask): cytotoxic (confluency <70% of control), agonist: Imiquimod (TLR7) […]",1.1
same,NF-kB SEAP reporter activity,"RAW-Dual [2]; library stock concentration (final ~1000-fold dilution): 10 mM, cytotoxicity flag (confluency mask): cytotoxic (confluency <70% of control), agonist: MPLA (TLR4) […]",1.37
Br.CCCc1cc(-c2nc(-c3ccc(C)cc3)cs2)ccn1 (library stock concentration (final ~1000-fold dilution): 10 mM),NF-kB SEAP reporter activity,RAW-Dual [3]; agonist: LPS (TLR4) 0.1 ug/mL,1.54
same,NF-kB SEAP reporter activity,RAW-Dual [3]; [4],1.04
same,NF-kB SEAP reporter activity,RAW-Dual [3]; [5],1.07
same,NF-kB SEAP reporter activity,RAW-Dual [3]; [6],0.895
Cc1cccc(CN2CCN(C(c3ccccc3)c3ccc(Cl)cc3)CC2)c1.Cl.Cl (configuration not stated),NF-kB SEAP reporter activity,"RAW-Dual [2]; library stock concentration (final ~1000-fold dilution): 2 mM, cytotoxicity flag (confluency mask): not cytotoxic, agonist: Imiquimod (TLR7) […]",0.843
same,NF-kB SEAP reporter activity,"RAW-Dual [2]; library stock concentration (final ~1000-fold dilution): 2 mM, cytotoxicity flag (confluency mask): not cytotoxic, agonist: MPLA (TLR4) […]",1.15
